From ChEMBL document CHEMBL1157539, “Thousands of chemical starting points for antimalarial lead identification” (Nature, 2010)

The compounds below were run on HepG2 (assay: GSK_TCMDC: Percent inhibition of human HepG2 cell line. Test compounds present at 10uM.).
Type: functional
In the case of CCN(CCN(C)C)Cc1ccc(-c2ccc(NS(=O)(=O)c3cccc(Cl)c3)cc2)cc1.O=C(O)C(F)(F)F, the Inhibition is reported as 43%.
CCc1ccc(NC(=O)c2ccc(CN3CCCN(Cc4cccc(Cl)c4)CC3)cc2)cc1.O=C(O)C(F)(F)F gave an Inhibition of 50%.
C=CC[C@H](C[C@H](O)[C@H](Cc1ccccc1)NC(=O)c1ccc(-n2cccn2)cc1)C(=O)NC1CCCCC1 showed an Inhibition of 1%.
In the case of COc1ccc2ncc(F)c([C@@H](O)CN3CCC(NCc4ccc5c(c4)NCCS5)CC3)c2n1.Cl, the Inhibition is reported as 77%.
In the case of Fc1ccc(Nc2ccnc3cc(-c4ccc(CNCCN5CCOCC5)o4)ccc23)c(Cl)c1, the Inhibition is reported as 34%.
With Cc1nc(N)nc(N)c1C#CC1CCCC1 the Inhibition was 68%.
With COc1cccc2c(NCCNc3ccnc4c(OC)cccc34)ccnc12.Cl the Inhibition was 11%.
In the case of Cc1sc2nc(CSc3ccccc3)nc(N3CCN(CC(=O)NC4CC4)CC3)c2c1C, the Inhibition is reported as 2%.
With CS(=O)(=O)O.c1ccc2c(CNCCCCCCNCc3c(OCC4CC4)ccc4ccccc34)c(OCC3CC3)ccc2c1 the Inhibition was 100%.
Work on COc1ccccc1-c1cccc(CNC2CCN(CC3Cn4c(=O)ccc5ccc(F)c3c54)CC2)c1.O=C(O)C(F)(F)F (stereo not given) yielded an Inhibition of 30%.
Cc1ccc(C)c(Cn2ccc3nc(N)nc(N)c32)c1 showed an Inhibition of 65%.
In the case of COc1cc(C(=O)NC2CCN(Cc3ccccc3)CC2)ccc1-c1cc2cc(Cl)c(Cl)cc2[nH]1.O=C(O)C(F)(F)F, the Inhibition is reported as 33%.
For CS(=O)(=O)Nc1cccc(-c2cnc3[nH]cc(-c4ccc(CN)cc4)c3c2)c1, the Inhibition was 27%.
Cc1cc(NC(=O)c2cccs2)ccc1OC1CCN(Cc2ccc(F)cc2)C1.O=C(O)C(F)(F)F (stereo not given) gave an Inhibition of 0%.
In the case of Br.CC(=O)CSC(C=Cc1ccc(N(C)C)cc1)=Nc1ccccc1, the Inhibition is reported as 38%.
For O=C(O)C(F)(F)F.c1ccc(CNCCn2c(-c3ccc4c(c3)CCO4)nc3c(N4CCCC4)cccc32)cc1, the Inhibition was 9%.
Work on O=C(N[C@@H](Cc1ccccc1)C(=O)NCCN1CCOCC1)c1ccc(O)c(-c2ccc(Cl)c(Cl)c2)c1 yielded an Inhibition of 0%.
In the case of CCCSc1nc2c(c(=O)n1Cc1ccco1)C1(CCCCC1)Cc1ccccc1-2, the Inhibition is reported as 0%.
For CCn1c(SCc2ccc(F)cc2)nc2sc3c(c2c1=O)CCN(C)C3, the Inhibition was 2%.
Cc1ccc(C(=O)Nc2ccc(OC3CCN(CCC(C)C)C3)c(Cl)c2)cc1.O=C(O)C(F)(F)F (stereo not given) gave an Inhibition of 63%.
For CO/N=C(\C)c1ccc2c(c1)CCN(CCC1CCC(NC(=O)/C=C/c3ccc(F)cc3)CC1)CC2.Cl (stereo not given), the Inhibition was 45%.
In the case of Cc1ccccc1C1CCN(C2CCC(NC(=O)/C=C/c3ccc(C(F)(F)F)cc3)CC2)CC1 (stereo not given), the Inhibition is reported as 64%.
With CC(=O)c1ccc(NC(=O)CSc2nc(-c3ccccc3Cl)ns2)cc1 the Inhibition was 0%.
In the case of CN(C)CCN(C)Cc1ccc(-c2cccc(NC(=O)c3cccc(C#N)c3)c2)cc1.O=C(O)C(F)(F)F, the Inhibition is reported as 23%.
COc1c(CN2CCOCC2)cccc1-c1cc2c(-c3ccc(C(=O)O)c(C(C)C)c3)ccnc2[nH]1.O=C(O)C(F)(F)F showed an Inhibition of 44%.
Work on O=C(NC1CC1)c1cnc(N2CCC(Cc3ccccc3)CC2)c(Cl)c1.O=C(O)C(F)(F)F yielded an Inhibition of 10%.
CN(C)CCNc1nccc(N2CCc3ncnc(Nc4ccc(OCc5cccc(F)c5)c(Cl)c4)c3C2)n1 showed an Inhibition of 65%.
Cc1nc(-c2cccc(C(=O)NC3CCC(CCN4CCc5ccc(-c6cccnc6)cc5CC4)CC3)c2)no1.Cl (stereo not given) gave an Inhibition of 17%.
For COc1ccc2ncc(F)c(CCN3C4CCC3CC(NCc3cc5c(cn3)OCS5)C4)c2n1.Cl (stereo not given), the Inhibition was 15%.
NCc1cccc(-c2ccccc2CNC2CCN(Cc3ccccc3)CC2)c1.O=C(O)C(F)(F)F was tested, and the Inhibition was 0%.
Compound Cc1ccc(CNC(=O)[C@H](CC(C)C)Nc2cc(C)nc(Nc3ccccc3)n2)cc1.O=C(O)C(F)(F)F has an Inhibition of 12%.
Work on COc1cccc2c(NN=Cc3ccccc3Cl)cc(C)nc12 yielded an Inhibition of 22%.
Work on Cc1noc(C)c1-c1cccc(CNCc2ccc(-c3cccc(-c4nc5cc(C(F)(F)F)ccc5[nH]4)c3)cc2)c1.O=C(O)C(F)(F)F yielded an Inhibition of 37%.
In the case of CCOc1ccc(C(=O)Nc2cc3c(c(C(F)(F)F)c2)CCNC3)cc1Cl.Cl, the Inhibition is reported as 4%.
Work on CCCOc1cc(OCCC)cc(-c2ccc(C(=O)Nc3ccc4ccc(C)nc4c3)c(=O)[nH]2)c1 yielded an Inhibition of 11%.
Work on COc1ccc(-c2csc3ncnc(Cl)c23)cc1 yielded an Inhibition of 0%.
With Br.COc1ccc(CCCON2C(=N)N=C(N)NC2(C)C)cc1 the Inhibition was 61%.
COc1cccc(C(=O)Nc2sc3c(c2C(N)=O)CCCC3)c1OC showed an Inhibition of 6%.
CCOc1ccc(-c2nonc2NC(=O)c2ccc(F)cc2)cc1OCC gave an Inhibition of 36%.
With Cc1cc(=NN=Cc2ccccc2Cl)c2cc(C(F)(F)F)ccc2[nH]1 the Inhibition was 0%.
